Measurements from PubChem BioAssay (NCATS).
Inconclusive results are not listed. A number with no mark means an inactive call. Calls of active or inactive are those of the source. Calls come from the whole dose curve; as a rule, active = well fitted inhibition curve with a large enough effect; inconclusive = small, poorly fitted or top-dose-only effect; inactive = flat fitted curve, though single readings scatter.

Test system: TAB113
Experiment: qHTS profiling for inhibitors of Plasmodium falciparum proliferation (AID 504749);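 for activity, negative = inhibition: 0% = DMSO vehicle and full inhibition = artemisinin control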
Conditions: P. falciparum in erythrocytes, SYBR Green DNA, 72 h; series mostly up to 28.7 µM; activity, negative = inhibition: at the top concentration
How it was run: (§1)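 Readout was DNA-dye fluorescence from lysed cultures, ex 485/em 535 nm. Parasitized red cells had grown 72 h with compound; data scaled between 0.29 uM artemisinin and DMSO wells and corrected using vehicle-only plates.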
Note: nearly all actives have a fitted effect of over 60% in size.
Potency is the fitted concentration of half-maximal effect.

Structure (SMILES) | activity, negative = inhibition
C/C=C/c1ccc(O)c(OC)c1 | -9.23%
O=C1C(CCS(=O)c2ccccc2)C(=O)N(c2ccccc2)N1c1ccccc1 (stereo not drawn) | -1.44% [at 12.8 µM]
Cc1c[nH]c2ccccc12 | 14.4%
CN(C)CCC[C@@]1(c2ccc(F)cc2)OCc2cc(C#N)ccc21 | -5.33%
CCC(CC)(CC(=O)Nc1cccc(/C=C/c2nc(C3CCC3)cs2)c1)C(=O)O | -15.7%
CC1(COc2ccc(CC3SC(=O)NC3=O)cc2)CCCCC1 (stereo not drawn) | -12%
CCCCN=C(N)N=C(N)N | -7.46%
CCN(CC)CCOc1ccccc1C(=O)CCc1ccccc1 | -28.2%
CC(=O)Nc1ccc(OCC(O)CNC(C)C)cc1 (stereo not drawn) | 9.15%
Cc1cc(NS(=O)(=O)c2ccc(N)cc2)nc(C)n1 | 7.04%
COc1ccc(CCN(C)CCCN2CCc3cc(OC)c(OC)cc3CC2=O)cc1OC | -5.08%
CCCCc1cc2ccccc2c(OCCN(C)C)n1 | -1.58% [at 12.8 µM]
NCCNC(=O)c1ccc(Cl)cn1 | 19.4%
CCc1oc2ccccc2c1C(=O)c1cc(Br)c(O)c(Br)c1 | -15.7%
CC(=O)Nc1ccc(S(=O)(=O)Nc2ccc([N+](=O)[O-])cc2)cc1 | -4.32%
COc1ccc(C(=O)c2ccccc2O)c(O)c1 | -27.1% [at 12.8 µM]

Test system: TAB165
Experiment: as above
Conditions: P. falciparum in erythrocytes, SYBR Green DNA, 72 h; series mostly up to 28.7 µM; activity, negative = inhibition: at the top concentration
How it was run: as §1

Structure (SMILES) | activity, negative = inhibition
C/C=C/c1ccc(O)c(OC)c1 | -17.1%
O=C1C(CCS(=O)c2ccccc2)C(=O)N(c2ccccc2)N1c1ccccc1 (stereo not drawn) | 2.65% [at 12.8 µM]
Cc1c[nH]c2ccccc12 | -3.42%
CCC(CC)(CC(=O)Nc1cccc(/C=C/c2nc(C3CCC3)cs2)c1)C(=O)O | -23.1%
CC1(COc2ccc(CC3SC(=O)NC3=O)cc2)CCCCC1 (stereo not drawn) | -1.7%
CCCCN=C(N)N=C(N)N | 5.04%
CC(=O)Nc1ccc(OCC(O)CNC(C)C)cc1 (stereo not drawn) | 6.57%
Cc1cc(NS(=O)(=O)c2ccc(N)cc2)nc(C)n1 | 6.52%
COc1ccc(CCN(C)CCCN2CCc3cc(OC)c(OC)cc3CC2=O)cc1OC | -25.2%
CCCCc1cc2ccccc2c(OCCN(C)C)n1 | -17.4% [at 12.8 µM]
NCCNC(=O)c1ccc(Cl)cn1 | -0.0391%
CCc1oc2ccccc2c1C(=O)c1cc(Br)c(O)c(Br)c1 | 1.25%
CC(=O)Nc1ccc(S(=O)(=O)Nc2ccc([N+](=O)[O-])cc2)cc1 | 6%

Test system: W2
Experiment: as above
Conditions: P. falciparum in erythrocytes, SYBR Green DNA, 72 h; series mostly up to 28.7 µM; activity, negative = inhibition: at the top concentration
How it was run: as §1

Structure (SMILES) | activity, negative = inhibition | Potency
C/C=C/c1ccc(O)c(OC)c1 | -13.7% | 
O=C1C(CCS(=O)c2ccccc2)C(=O)N(c2ccccc2)N1c1ccccc1 (stereo not drawn) | 7.18% [at 12.8 µM] | 
Cc1c[nH]c2ccccc12 | -7.53% | 
CCC(CC)(CC(=O)Nc1cccc(/C=C/c2nc(C3CCC3)cs2)c1)C(=O)O | -26.9% | 
CC1(COc2ccc(CC3SC(=O)NC3=O)cc2)CCCCC1 (stereo not drawn) | -2.56% | 
CCCCN=C(N)N=C(N)N | 11.4% | 
CCN(CC)CCOc1ccccc1C(=O)CCc1ccccc1 |  | 2.13 µM (active)
CC(=O)Nc1ccc(OCC(O)CNC(C)C)cc1 (stereo not drawn) | 1.84% | 
Cc1cc(NS(=O)(=O)c2ccc(N)cc2)nc(C)n1 | 17.2% | 
NCCNC(=O)c1ccc(Cl)cn1 | -12% | 
CCc1oc2ccccc2c1C(=O)c1cc(Br)c(O)c(Br)c1 | -29.4% | 
CC(=O)Nc1ccc(S(=O)(=O)Nc2ccc([N+](=O)[O-])cc2)cc1 | 13.7% | 

Test system: CRL-7250
Experiment: Cytotoxic Profiling of Annotated Libraries Using Quantitative High-Throughput Screening (AID 1296008); for max response: % is set by controls: 0 for no effect and ±100 for the full control effect
Conditions: Five cell lines viability, CellTiter-Glo ATP luminescence, 48-72 h; max response: active compounds read low
How it was run: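 Cells exposed to compounds for 48 or 72 hr at 37 degrees Celsius. Viability read as ATP-coupled luminescence with CellTiter-Glo after 10 min at room temperature.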

Structure (SMILES) | outcome | max response [%] | Potency
C=C1c2cccc(O)c2C(O)=C2C(=O)[C@]3(O)C(O)=C(C(N)=O)C(=O)[C@@H](N(C)C)[C@@H]3[C@@H](O)[C@H]12 | inactive |  | 
C/C=C/c1ccc(O)c(OC)c1 |  | -0.654 | 
CC(=C(CCOC(=O)C(C)C)SSC(CCOC(=O)C(C)C)=C(C)N(C=O)Cc1cnc(C)nc1N)N(C=O)Cc1cnc(C)nc1N |  | 0.406 | 
C=C[C@H]1CN2CC[C@H]1C[C@@H]2[C@@H](O)c1ccnc2ccc(OC)cc12 |  | -2.42 | 
O=C1C(CCS(=O)c2ccccc2)C(=O)N(c2ccccc2)N1c1ccccc1 (stereo not drawn) |  | -1.85 | 
Cc1c[nH]c2ccccc12 | inactive |  | 
Cc1ccc(-c2ncc(Cl)cc2-c2ccc(S(C)(=O)=O)cc2)cn1 |  | -1.19 | 
CC(=O)OCC1=C(C(=O)O)N2C(=O)[C@@H](NC(=O)CSc3ccncc3)[C@H]2SC1 |  | -1.6 | 
CN(C)CCC[C@@]1(c2ccc(F)cc2)OCc2cc(C#N)ccc21 |  | -3.32 | 
CCC(CC)(CC(=O)Nc1cccc(/C=C/c2nc(C3CCC3)cs2)c1)C(=O)O |  | 2.29 | 
O=[N+]([O-])c1ccc(/C=N\O)o1 |  | -1.03 | 
CCN1CCN(C(=O)N[C@@H](C(=O)N[C@@H]2C(=O)N3C(C(=O)O)=C(CSc4nnnn4C)CS[C@H]23)c2ccc(O)cc2)C(=O)C1=O |  | 3.23 | 
C[C@H]1O[C@@H](O[C@H]2CC[C@@]3(C)[C@H](CC[C@@H]4[C@@H]3C[C@@H](O)[C@]3(C)[C@@H](C5=CC(=O)OC5)CC[C@]43O)C2)C[C@H](O)[C@@H]1O[C@H]1C[C@H](O)[C@H](O[C@H]2C[C@H](O)[C@H](O[C@@H]3O[C@H](CO)[C@@H](O)[C@H](O)[C@H]3O)[C@@H](C)O2)[C@@H](C)O1 |  |  | 0.211 µM (active)
CC(CNC1CCCCC1)OC(=O)c1ccccc1 (stereo not drawn) |  | -16.2 | 
CC1(COc2ccc(CC3SC(=O)NC3=O)cc2)CCCCC1 (stereo not drawn) | inactive |  | 
N[C@H](C(=O)O)[C@@H](O)c1ccc(O)c(O)c1 | inactive |  | 
CN(C)CCOC(=O)C(c1ccccc1)C1(O)CCCC1 (stereo not drawn) |  | -17.7 | 
CCCCN=C(N)N=C(N)N |  | 1.78 | 

Structure (SMILES) | outcome | max response [%] | Potency
COC(=O)C(c1ccccc1Cl)N1CCc2sccc2C1 (stereo not drawn) |  | -10.1 | 
O=C1[C@H](CC[C@H](O)c2ccc(F)cc2)[C@@H](c2ccc(O)cc2)N1c1ccc(F)cc1 | inactive | 1.5 | 
CCN(CC)CCOc1ccccc1C(=O)CCc1ccccc1 |  | -0.916 | 
CC(=O)Nc1ccc(OCC(O)CNC(C)C)cc1 (stereo not drawn) |  | -5.23 | 
Cc1cc(NS(=O)(=O)c2ccc(N)cc2)nc(C)n1 |  | -3.14 | 
COc1ccc(CCN(C)CCCN2CCc3cc(OC)c(OC)cc3CC2=O)cc1OC |  | -0.711 | 
CC(C(=O)O)c1cccc(Oc2ccccc2)c1 (stereo not drawn) |  | -6.67 | 
CCCCc1cc2ccccc2c(OCCN(C)C)n1 |  | -9.77 | 
NCCNC(=O)c1ccc(Cl)cn1 | inactive |  | 
CCc1oc2ccccc2c1C(=O)c1cc(Br)c(O)c(Br)c1 |  | 0.197 | 
Nc1nc(Cl)nc2c1ncn2[C@@H]1O[C@H](CO)[C@@H](O)[C@@H]1F |  |  | 0.596 µM (active)
CC[C@]12CCCN3CCc4c(n(c5ccccc45)C(=O)C1)[C@@H]32 |  | 2.69 | 
C[C@]12CCC(=O)C=C1C=C[C@@H]1[C@@H]2CC[C@@]2(C)[C@H]1CC[C@@]21CCC(=O)O1 |  |  | 7.5 µM (active)
COc1cc([C@H]2Oc3cc([C@H]4Oc5cc(O)cc(O)c5C(=O)[C@@H]4O)ccc3O[C@@H]2CO)ccc1O | inactive |  | 
CC(O)Cn1cnc2c1c(=O)n(C)c(=O)n2C (stereo not drawn) |  | 2.85 | 
CC(=O)Nc1ccc(S(=O)(=O)Nc2ccc([N+](=O)[O-])cc2)cc1 |  | -4.42 | 
COc1ccc(C(=O)c2ccccc2O)c(O)c1 | inactive |  | 
CCCCN1C[C@H](O)[C@@H](O)[C@H](O)[C@H]1CO |  | -12.1 | 
